# In PubChem BioAssay AID449762 (Southern Research Specialized Biocontainment Screening …, 2010):
# The campaign covered roughly 330,000 compounds. About 1,900 (0.58%) were called active. About 4% were inconclusive and are not listed. Rule as the data show it: inconclusive = inhibition above about 70% without an active follow-up result; inactive = below that. Not all results are given here. Results with a measured potency or affinity are listed apart.
# Experiment: M. tuberculosis growth inhibition, HTS (AID 449762);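 also: bacterial growth assessed after seven days of incubation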
# Details: M. tuberculosis H37Rv growth inhibition, 7H9 media; at 25 µM; stronger effect = higher value
row,SMILES,inhibition
1,COc1cc(O)cc2occ(-c3ccc(O)cc3)c(=O)c12,-14.1% (inactive)
2,Cc1nnc(SCC(=O)NC2CCCCC2)n1N,3.31% (inactive)
3,Cc1ccc(NC(=O)C(C)Sc2nc(-c3ccccc3)cc(=O)[nH]2)cc1 (centres undefined),14% (inactive)
4,C=CCn1c(N)cc(=O)nc1SC(C)C(=O)Nc1ccc(C(=O)OCC)cc1 (centres undefined),6.39% (inactive)
5,CCc1ccccc1NC(=O)C1CCCN(c2nn3c(=O)cc(C)nc3s2)C1 (centres undefined),-6.18% (inactive)
6,O=C(COC(=O)c1cc(S(=O)(=O)N2CCOCC2)ccc1F)c1ccccc1,0.68% (inactive)
7,O=C(Nc1cccc(NC(=O)c2cc([N+](=O)[O-])ccc2Cl)n1)c1cc([N+](=O)[O-])ccc1Cl,10.1% (inactive)
8,CCc1cccc(NC(=O)C2CCN(c3ncnc4sc(C)c(C)c34)CC2)c1,22.6% (inactive)
9,Cc1sc2ncnc(N3CCC(C(=O)Nc4ccc(C#N)cc4)CC3)c2c1C,7.85% (inactive)
10,COc1cc(-c2noc(C)c2C(=O)NCc2ccc(C)o2)cc(OC)c1OC,3.84% (inactive)
11,CC(=O)c1c(C)[nH]c(C(=O)OCC(=O)NCc2cccs2)c1C,7.06% (inactive)
12,CC(C)Nc1nc(NC(C)C)nc(N(C)C(N)=O)n1,1.68% (inactive)
13,CC(C)Nc1nc(NC(C)C)nc(N(C)C#N)n1,0.57% (inactive)
14,C=CC[C@H](CC(=O)OC(C)(C)C)C(=O)OC[C@H]1CCCN1C(=O)[C@@H](CC=C)CC(=O)N(CCO)Cc1ccccc1,-3.24% (inactive)
15,C[C@H](NC(=O)c1[nH]cnc1C(=O)Nc1cccc(Cl)c1)c1ccccc1,48.7% (inactive)
16,C[C@@H](NC(=O)c1[nH]cnc1C(=O)Nc1cccc(Cl)c1)c1ccccc1,56.8% (inactive)
17,O=C(CN(Cc1ccccc1)C(=O)CNS(=O)(=O)c1ccc(F)cc1)NCC1CCCO1 (centres undefined),-5.05% (inactive)
18,Cc1nn(-c2ccccc2)c(Cl)c1/C=N/NC(N)=O,-5.57% (inactive)
19,Cc1nn(C)c(C)c1/C=C/C(=O)c1ccccc1,7.75% (inactive)
20,O=C(c1cccc(C(F)(F)F)c1)c1c[nH]c(C(=O)NCCCN2CCOCC2)c1,2.14% (inactive)

row,SMILES,inhibition
1,Cc1cc(S(=O)(=O)Nc2ccc3cn[nH]c3c2)c(C)cc1Cl,-3.66% (inactive)
2,O=C(Nc1ccc2[nH]ncc2c1)c1ccccc1Cl,-3.21% (inactive)
3,O=Cc1cc(Br)c(OC(=O)N2CCOCC2)c(Br)c1,5.26% (inactive)
4,OCc1cn(-c2ccccc2)nc1-c1ccc(-c2nn(-c3ccccc3)cc2CO)cc1,0.63% (inactive)
5,Cc1ccc(-c2nn(-c3ccccc3)cc2CO)cc1,4.76% (inactive)
6,CC(C)[C@]1(c2ccc(Cl)cc2)ON(c2ccccc2C(F)(F)F)C1=O,1.98% (inactive)
7,O=C(CCc1nc2ccccc2c(=O)[nH]1)Nc1nnc(SCc2ccc(Cl)cc2)s1,-0.53% (inactive)
8,Cn1ccnc1SCC(=O)NCC(=O)Nc1ccc(F)c(F)c1F,1.26% (inactive)
9,c1ccc(-c2nc(NC3CCCC3)c3ccccc3n2)cc1,11.8% (inactive)
10,c1ccc(CN2CCC(Nc3nc(-c4cccnc4)nc4ccccc34)CC2)cc1,10.5% (inactive)
11,O=C(Nc1ccc(Cl)c(Cl)c1)c1ccc(Cl)c(Cl)c1,1.7% (inactive)
12,O=C(Nc1ccncc1)c1ccc(Cl)c(Cl)c1,4.84% (inactive)
13,O=C(Nc1ccc2nc3ccccc3nc2c1)c1ccccc1,-0.69% (inactive)
14,CC(=O)Nc1ccc2nc3ccccc3nc2c1,-9.66% (inactive)
15,COc1ccc(C)cc1NC(=O)CN1CCCC1c1ccc2c(c1)OCCCO2 (centres undefined),5.61% (inactive)
16,COc1ccc(NC(=O)CCCCCN2C(=O)c3ccccc3C2=O)c(OC)c1,-6.73% (inactive)
17,C/C(=N\Nc1ccccc1Cl)c1ccc(-n2ccnc2)cc1,58.6% (inactive)
18,C/C(=N\Nc1cccc(Cl)c1)c1ccc(-n2ccnc2)cc1,0.99% (inactive)
19,COc1cccc(-c2cc(C(F)(F)F)c(C#N)c(=O)[nH]2)c1,-9.57% (inactive)
20,Cc1csc(=Nc2ccccc2)n1Cc1ccco1,11.3% (inactive)

row,SMILES,inhibition
1,N#Cc1c(NC(=O)CSc2nnnn2C2CCCCC2)sc2c1CCCC2,-13.1% (inactive)
2,Cn1nnnc1SCC(=O)Nc1nc2c(s1)CCCC2,2.88% (inactive)
3,Cc1ccc(N(CC(=O)NCc2ccco2)C(=O)CCC(=O)Nc2nccs2)c(C)c1,1.4% (inactive)
4,Cc1cc(N2CCC(C(=O)N3CCN(c4cccc(C)c4C)CC3)CC2)n2ncnc2n1,-0.67% (inactive)
5,COc1ccc(/C=C/C(=O)c2ccc(OC)cc2OC)cc1,58.4% (inactive)
6,COc1ccc2cc(C(=O)/C=C/c3cc(OC)c(O)c(OC)c3)ccc2c1,36.1% (inactive)
7,CC(=O)c1cccc(N2C(=NC(=O)CCc3ccccc3)SC3CS(=O)(=O)CC32)c1 (centres undefined),1.65% (inactive)
8,Cc1ccc(S(=O)(=O)NNC(=O)CCC(=O)Nc2ccc(C)cc2C)cc1,5.58% (inactive)
9,COc1cc(SC)ccc1C(=O)OCC(=O)NC1CCCCC1,-4.21% (inactive)
10,CCCCCCC1CC(CC(=O)Nc2ccc([N+](=O)[O-])cc2)C(=O)O1 (centres undefined),5.26% (inactive)
11,CCCCCC1CC(CC(=O)Nc2ccc([N+](=O)[O-])cc2)C(=O)O1 (centres undefined),68.8% (inactive)
12,O=C(CCNS(=O)(=O)c1ccc(F)c(Cl)c1)NCc1ccccc1F,-9.24% (inactive)
13,O=C(COC(=O)Cc1ccsc1)NCc1ccc(Cl)cc1,8.12% (inactive)
14,Cc1cccc(C(=O)CC(=O)c2cc(Cl)ccc2O)c1,0.28% (inactive)
15,Cc1cc(C)c(C(=O)CC(=O)c2ccccc2Cl)c(O)c1,6.33% (inactive)
16,Cc1ccc(-c2nnc(SCC(=O)N/N=C/c3c(C)nn(-c4ccccc4)c3C)n2-c2ccc(C)cc2)cc1,5.96% (inactive)
17,COc1ccc(CCN(C)CC(O)COC(c2ccc(F)cc2)c2ccc(F)cc2)cc1OC (centres undefined),6.55% (inactive)
18,CCCN1CCN(CC(O)COC(c2ccc(OC)cc2)c2ccc(OC)cc2)CC1 (centres undefined),6.36% (inactive)
19,O=C(NN1CC(C(=O)OCc2ccc(Cl)cc2Cl)CC1=O)c1ccccc1 (centres undefined),-12% (inactive)
